Inhibition data for 94 molecules are collected here from PubChem BioAssay AID793 (The Scripps Research Institute Molecular Screening Center, 2007).

Several values for one entry are separate records, joined by “and”; a condition that tells them apart may be missing. Equal values may be shown once. Among all 140,000 compounds or so, about 1,400 (1%) were called active. Rule as the data show it: active = inhibition above about 17%; inactive = the rest. Many of the other results were omitted from the sample, so actives are more common in it than they were. More than one record can exist for a structure, and the calls need not agree.

The target in this test is Neuropeptide Y receptor type 2 (Homo sapiens) (UniProt P49146). The test is described as follows: NPY-Y2 receptor antagonists, primary screen, cell-based (AID 793).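 Also: 0% = vehicle with agonist challenge and 100% = reference antagonist with challenge.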 The following applies: NPY-Y2 expressing cells, antagonist mode; at 2.7 µM; stronger effect = higher value.
Sequence of Neuropeptide Y receptor type 2 (Homo sapiens) (P49146 whole entry, looked up): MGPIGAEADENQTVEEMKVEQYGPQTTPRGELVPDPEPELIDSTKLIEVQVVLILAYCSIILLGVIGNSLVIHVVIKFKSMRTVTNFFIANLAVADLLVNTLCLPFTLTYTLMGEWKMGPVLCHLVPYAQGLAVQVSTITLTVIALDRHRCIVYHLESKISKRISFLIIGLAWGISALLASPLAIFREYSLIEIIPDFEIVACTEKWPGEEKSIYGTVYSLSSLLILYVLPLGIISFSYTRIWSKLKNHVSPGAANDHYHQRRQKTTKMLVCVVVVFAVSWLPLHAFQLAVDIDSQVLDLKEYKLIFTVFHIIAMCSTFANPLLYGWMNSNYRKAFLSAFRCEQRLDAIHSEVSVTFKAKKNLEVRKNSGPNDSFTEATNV
Usually inhibition stands for the drop in the measured response relative to a control, in per cent. Regarding `O=C(Nc1nnc(CCc2ccccc2)s1)C1CCCO1` (centres undefined), the inhibition was 3.28% (inactive).

With `O=C(CCN1C(=O)c2ccccc2C1=O)NNC(=O)c1ccc(Cl)cc1Cl`, the inhibition was 0.71% (inactive).

As for `COc1ccc(NS(=O)(=O)c2ccc(NC(=S)NC(=O)/C=C/c3ccc(C)cc3)cc2)nn1`, the inhibition was 3.45% (inactive).

For the molecule `CCC1=NN(C(=O)Cc2ccc([N+](=O)[O-])cc2)C(O)(c2ccc(Br)cc2)C1` (centres undefined), the inhibition is 4% (inactive).

On to `O=C(CN1C(=O)NC(Cc2ccccc2)(Cc2ccccc2)C1=O)NCC1CCCCC1`, for which the inhibition is 80.5% (active).

Regarding `COc1ccc(-c2csc3ncnc(Oc4ccc5c(C)cc(=O)oc5c4)c23)cc1`, the inhibition is 6.66% (inactive).

`CCOC(=O)c1c(C)n(C)c2ccc(OC)c(NS(=O)(=O)CC)c12`: the inhibition is -1.01% (inactive).

Take `CCCCCNC(=O)c1cccnc1SCC(=O)Nc1ccccc1OC`: the inhibition is 1.23% (inactive).

Consider `CC(=O)Nc1nonc1-c1nc2ccccc2n1Cc1ccccn1`, for which the inhibition was 0.29% (inactive).

For the molecule `O=C1CC(c2ccccc2)CC(O)=C1C=NCCN1CCOCC1` (centres undefined), the inhibition is 0.58% (inactive).

In the case of `COCCN1C(=O)N[C@@H](c2ccccc2)C(C(=O)OC)=C1C`, the inhibition is 1.37% (inactive).

For the molecule `COc1ccc(C(C(=O)NC2CCCCC2)N(C(=O)Cc2c[nH]c3ccccc23)c2ccccc2)cc1OC` (centres undefined), the inhibition is 0.1% (inactive).

In the case of `COc1ccc(C(=O)Nc2c(Cl)cc(Cl)cc2C(=O)N2CCC(C)CC2)cc1`, the inhibition was 3.91% (inactive).

Regarding `COc1ccc(CCNC(=O)CSc2nc(-c3ccc(OC)c(OC)c3)ccc2C#N)cc1`, the inhibition was 4.73% (inactive).

`Cc1ccc(S(=O)(=O)c2ccc(Cl)cc2)cc1S(=O)(=O)NC(C(=O)O)C(C)C` (centres undefined): the inhibition was -0.6% (inactive).

For the molecule `CCOn1c(SC(C)C)nc2ccccc2c1=O`, the inhibition is 7.2% (inactive).

Regarding `O=S(=O)(Cc1cc(Sc2ccccc2)nc(-c2ccccc2)n1)c1ccccc1`, the inhibition is 32.1% (active).

Turning to `Cc1cccc2cc(CN(Cc3cccs3)C(c3nnnn3C3CCCC3)C(C)C)c(=O)[nH]c12` (centres undefined), the inhibition is 11% (inactive).

In the case of `COc1cccc(-c2ccc(C#N)c(SCC(=O)NCCc3ccc(Cl)cc3)n2)c1`, the inhibition was 18.3% (active).

For `CC1(C)C(C=C(Cl)Cl)C1C(=O)N(Cc1ccc(Cl)cc1)C1CCS(=O)(=O)C1` (centres undefined), the inhibition is 5.56% (inactive).

As to `Cc1ccccc1NC(=O)c1ccc(COc2ccc3c(C)cc(=O)oc3c2)cc1`, the inhibition was 1.18% (inactive).

Consider `Cc1cc(NC(=O)COC(=O)COc2ccc(Cl)cc2C)c([N+](=O)[O-])cc1C`, for which the inhibition is 5.09% (inactive).

For the molecule `COc1ccccc1N1CCN(CC(=O)NC(=O)NCc2ccco2)CC1`, the inhibition was 2.56% (inactive).

In the case of `Cn1c(=N)n(CC(O)c2ccccc2)c2ccccc21` (centres undefined), the inhibition is 6.24% (inactive).

For the molecule `Cc1nccn1CC(=O)N/N=C/c1ccc(O)c(O)c1`, the inhibition is 0.1% (inactive).

On to `O=C1CCCC(O)=C1C=NCCc1ccccc1`, for which the inhibition was 1.66% (inactive).

On to `O=C(C(=O)N1CCc2ccccc2C1)N1CCc2ccccc2C1`, for which the inhibition was -0.59% (inactive).

Turning to `Cc1cccc(OCCNC(=O)CSc2ccc(C(F)(F)F)cc2[N+](=O)[O-])c1`, the inhibition was 12.7% (inactive).

Turning to `Cc1nc(Cl)c2oc3ccccc3c2n1`, the inhibition is 4.04% (inactive).

As for `O=C(OC1CCOC1=O)c1cccc(S(=O)(=O)Nc2ccc(F)cc2)c1` (centres undefined), the inhibition was 2.56% (inactive).

With `CCOC(=O)/C(C#N)=C/c1ccc(N2CCN(Cc3ccccc3)CC2)cc1`, the inhibition was 5.28% (inactive).

Turning to `CCCCOc1ccc(C(=O)NN2CCN(C)CC2)cc1`, the inhibition was 0.95% (inactive).

In the case of `Cc1cc(SCC(=O)c2ccccc2)nc(SCC(=O)c2ccccc2)n1`, the inhibition was 13.8% (inactive).

With `CCOC(=O)COc1ccc([N+](=O)[O-])cc1`, the inhibition was 1.59% (inactive).

`O=C(NCCN1CCOCC1)c1cc(Sc2cccc(Cl)c2)nc2ccccc12`: the inhibition was 3.17% (inactive).

Turning to `COC(=O)C(NC(=O)c1ccc(OC)cc1)(Nc1ncc(S(=O)(=O)c2ccc([N+](=O)[O-])cc2)s1)C(F)(F)F` (centres undefined), the inhibition is 0.75% (inactive).

On to `O=C(c1cncc(Br)c1)N1CCN(c2ccc([N+](=O)[O-])cc2)CC1`, for which the inhibition was 0.95% (inactive).

Take `Cc1ccc(S(=O)(=O)N(Cc2ccc(Cl)cc2)c2ccccc2C(=O)NCc2cccnc2)cc1`: the inhibition is 35% (active).

For the molecule `COc1ccc(-c2nn(-c3ccccc3)cc2C(=O)Nc2nccs2)cc1OC`, the inhibition is 17.6% (active).

On to `Cc1ccc(C)c2[nH]c(=O)c(CCNC(=O)c3cccs3)cc12`, for which the inhibition is 2.37% (inactive).

For the molecule `CCCc1[nH]nc2c1C(C1CC=CCC1)C(C#N)=C(N)O2` (centres undefined), the inhibition was 2.32% (inactive).

As to `O=S(=O)(O)c1nc2ccccc2n1Cc1ccc(Cl)cc1`, the inhibition is 3% (inactive).

For `O=C(NC1CCN(Cc2ccccc2)CC1)c1c(F)cccc1F`, the inhibition was 0.52% (inactive).

For `C=CCn1c(=N)n(CC(O)COc2ccc(OC)cc2)c2ccccc21` (centres undefined), the inhibition was 10.5% (inactive).

On to `COc1ccc(C(=O)CSc2nnc(COc3ccccc3)n2Cc2ccco2)cc1`, for which the inhibition is 16.4% (inactive).

Consider `COc1ccc(S(=O)(=O)NC(C)C)cc1C(=O)NC1CCCCC1`, for which the inhibition was 5.96% (inactive).

As for `CCOc1ccc(C(O)Cc2nc3ccccc3n2C)cc1` (centres undefined), the inhibition was 0.15% (inactive).

As for `CC1CCN(C(=S)NC2CC3CCC2C3)CC1` (centres undefined), the inhibition is 1.13% (inactive).

In the case of `COc1cc(NC(=O)c2cc([N+](=O)[O-])ccc2Br)ccc1NC(=O)c1ccco1`, the inhibition is 31.7% (active).

Turning to `O=C(COC(=O)c1cc([N+](=O)[O-])ccc1NCc1ccccc1)NC1CCCCC1`, the inhibition is 5.74% (inactive).

Turning to `CCOC(=O)NCc1ccc2c(c1)OCO2`, the inhibition is 4.28% (inactive).

As for `COC(=O)c1cc2occc2n1Cc1nc(-c2ccccc2C)oc1C`, the inhibition is 11.1% (inactive).

With `COc1ccnc(Oc2ccccc2)n1`, the inhibition is 1.08% (inactive).

Regarding `CCOC(=O)C1=C(C)NC(=O)NC1c1ccccc1` (centres undefined), the inhibition was 0.94% (inactive).

Turning to `COc1ccc(NC(=O)c2ccc(C#CC(C)(C)O)cc2)cc1`, the inhibition is -0.31% (inactive).

In the case of `Cc1nc2nc3c(cn2n1)C(=O)CC(c1ccccc1)C3` (centres undefined), the inhibition is 2.84% (inactive).

As for `CC(C)[C@@H]1NC(=O)c2cc([N+](=O)[O-])cc(I)c2NCCC[C@@H](C(=O)NC(CC(=O)O)C(N)=O)NC(=O)[C@H](CO)NC1=O` (some centres undefined), the inhibition was 2.25% (inactive).

As for `CCOC(=O)Cc1csc(SCC(=O)NC(C)C23CC4CC(CC(C4)C2)C3)n1` (centres undefined), the inhibition is 5.04% (inactive).

Take `CNC(=S)NNC(=O)c1sccc1OCc1ccccc1`: the inhibition was -0.16% (inactive).

Turning to `COc1cc2c3c(c1)/C(=C1/SC(=S)NC1=O)C(=O)N3C(C)(C)C=C2C`, the inhibition is -1.35% (inactive).

Consider `COCCCNCCOCCOc1ccc(Cl)cc1Br`, for which the inhibition is 3.88% (inactive).

As for `CCOc1ccc(C(=O)Nc2nccs2)cc1[N+](=O)[O-]`, the inhibition was -0.69% (inactive).

With `Cc1ccc(NC(=O)CC2S/C(=N/N=C3\CCCc4ccccc43)NC2=O)cc1` (centres undefined), the inhibition is -0.03% (inactive).

Consider `Cc1ccccc1C(=O)NNC(=O)CN1C(=O)c2ccccc2C1=O`, for which the inhibition was 4.26% (inactive).

In the case of `Cc1ccc(C2=NN(C)c3nc4ccccc4n3C2)cc1`, the inhibition was 18.8% (active).

As for `O=C(Nc1ccccc1N1CCCCC1)c1cccc(F)c1`, the inhibition was 8.36% (inactive).

For `CCCC(O)(CCC)C(=O)NN(C(=O)CCl)c1cccc(C)c1`, the inhibition was 8.32% (inactive).

With `CCC1(CC)Cc2ccccc2-c2nc3ccccc3c(=O)n21`, the inhibition was 7.5% (inactive).

As for `FC(F)Oc1ccccc1NC(=S)Nc1cccc(Cl)c1Cl`, the inhibition was 0.76% (inactive).

With `COC(=O)C1NN=C(C(=O)c2ccc(Br)cc2)C1c1cccc(Br)c1` (centres undefined), the inhibition was 0.05% (inactive).

As for `COc1ccccc1Oc1ccc(N/C=C2/CCCC2=O)cc1`, the inhibition was 2.93% (inactive).

As for `Cc1ccccc1OC(=O)Cn1c(C(F)(F)F)nc2ccccc21`, the inhibition was 20.2% (active).

In the case of `C/C(Cc1ccccc1)=N\NC(=O)CNC(=O)c1cccc(Br)c1`, the inhibition is 2.91% (inactive).

With `Cc1ccc(C(=O)C[n+]2cc(-c3ccccc3)n3c2CCCCC3)cc1`, the inhibition is 13.7% (inactive) and 24.1% (active).

Regarding `COc1ccc(OC)c2c(N)c(C#N)c(C(F)(F)C(F)(F)F)nc12`, the inhibition was -1.33% (inactive).

With `COc1ccc(C)c(Cn2c(-c3nonc3N)nc3ccccc32)c1`, the inhibition was 17.5% (active).

Turning to `COC(=O)Nc1sc2nc(C)cc(C)c2c1-n1cccc1`, the inhibition is 2.27% (inactive).

Consider `CCN1CCN(c2c(Cl)cccc2NC(=O)c2ccc(Br)o2)CC1`, for which the inhibition is 31.1% (active).

For the molecule `CC(C)(C)NC(=O)NC(=O)COC(=O)Cn1c(C(F)(F)F)nc2ccccc21`, the inhibition is 6.71% (inactive).

For `O=C(COC(=O)Cn1cnc2ccccc21)Nc1cccc2c1C(=O)c1ccccc1C2=O`, the inhibition is 4.37% (inactive).

`COc1ccc(/C=N/N=C/c2c[nH]c(=O)c(C#N)c2Nc2ccccc2)cc1`: the inhibition was 3.81% (inactive).

For the molecule `O=C1OC(/C=C/c2ccccc2)=NC/1=C/c1ccco1`, the inhibition is 0.56% (inactive).

For the molecule `CC(C)C(c1nnnn1CCc1ccccc1)N1CCN(C(=O)c2ccco2)CC1` (centres undefined), the inhibition was 3.59% (inactive).

For the molecule `COc1ccccc1N(C(=O)Cn1nnc2ccccc21)C(C(=O)NCc1ccco1)c1ccc(C)o1` (centres undefined), the inhibition is 26.2% (active).

In the case of `CCCc1[nH]nc2c1C(c1ccc(Br)s1)C(C#N)=C(N)O2` (centres undefined), the inhibition was 53.5% (active).

On to `CC(=O)Oc1ccc2c(C)c(CC(C)O)c(=O)oc2c1` (centres undefined), for which the inhibition is 2.41% (inactive).

`Cc1cc(C(=O)OCC(=O)N2c3ccccc3NC(=O)C2(C)C)c(C)n1-c1ccccc1`: the inhibition is 20.1% (active).

Regarding `COc1ccc2c(c1)C(C)=CC(C)(C)N2C(=O)Nc1ccccc1`, the inhibition is 0.85% (inactive).

With `O=C(CC(=O)Nc1ccc(Cl)c(Cl)c1)N/N=C/c1ccc(O)cc1`, the inhibition is -3.17% (inactive).

Consider `CCOc1ccccc1NC(=O)CCc1ccc(C)o1`, for which the inhibition was 1.25% (inactive).

Regarding `CCOc1ccc(S(=O)(=O)NCC2CCCO2)cc1` (centres undefined), the inhibition is 2.22% (inactive).

Take `CN(Cc1ccccc1)Cc1ccccc1F`: the inhibition was 1.28% (inactive).

As to `CN(C)Cc1ccc(F)cc1Sc1cc(Cl)ccc1Cl`, the inhibition is 20.2% (active).

As to `Cc1cccc(OCC(O)Cn2c(=N)n(CCN3CCOCC3)c3ccccc32)c1` (centres undefined), the inhibition is 19.8% (active).
